Assays:
Test in all cases: PBM binding z-score (relative to random genomic background probes); higher = stronger binding; sequences stand for … in GC…GCGATTGACAGCGTAGAATGAAGG
[1] = test system: FXR:RXRa (NR concentration 270 nM, RXRa partner concentration 90 nM)
Summary of the method: (§1)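 Ligand-free nuclear receptor dimers were applied to custom Agilent 4×180K protein-binding microarrays whose double-stranded probes carried direct-repeat seeds, single-nucleotide variants, half-site ablations and random human genomic background sequences in 34-nt variable regions. Incubation lasted 1 h. Binding z-scores were computed against the random background probes from regression-normalized fluorescence.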

[2] = test system: LXRa:RXRa (NR concentration 270 nM, RXRa partner concentration 90 nM)
Summary of the method: as §1

[3] = test system: LXRa homodimer (NR concentration 270 nM)
Summary of the method: as §1

[4] = test system: LXRb:RXRa (NR concentration 270 nM, RXRa partner concentration 90 nM)
Summary of the method: as §1

[5] = test system: LXRb homodimer (NR concentration 270 nM)
Summary of the method: as §1

[6] = test system: PPARa:RXRa (NR concentration 270 nM, RXRa partner concentration 90 nM)
Summary of the method: as §1

[7] = test system: PPARg:RXRa (NR concentration 180 nM, RXRa partner concentration 90 nM)
Summary of the method: as §1

[8] = test system: PPARg:RXRa 270nM:90nM, anti-RXR (NR concentration 270 nM, RXRa partner concentration 90 nM)
Summary of the method: as §1

[9] = test system: PPARg:RXRa 30nM:10nM, anti-RXR (NR concentration 30 nM, RXRa partner concentration 10 nM)
Summary of the method: as §1

[10] = test system: PPARg:RXRa 90nM:30nM, anti-RXR (NR concentration 90 nM, RXRa partner concentration 30 nM)
Summary of the method: as §1

| Sequence | PBM binding z-score [1] | PBM binding z-score [2] | PBM binding z-score [3] | PBM binding z-score [4] | PBM binding z-score [5] | PBM binding z-score [6] | PBM binding z-score [7] | PBM binding z-score [8] | PBM binding z-score [9] | PBM binding z-score [10] |
| --- | --- | --- | --- | --- | --- | --- | --- | --- | --- | --- |
| ATCTCTAGGTAACGTTCAGTGAAAGATCGATAGA | 0.596 | 0.51 | -0.179 | 0.297 | 0.462 | 0.836 | 0.58 | 0.792 | 0.317 | 0.669 |
| TCATATAGATAAAGGTGAAAGTCGAACGATATGA | 0.837 | 1.1 | 0.162 | 1.26 | 0.134 | 2.57 | 2.33 | 3.51 | 4.36 | 4.09 |
| ATCGAACGGTCGAAGGTGAGTATACCCACCCGAA | -0.145 | -0.0927 | -0.458 | -0.384 | -0.206 | 0.517 | 1.03 | 1.22 | 0.0354 | 0.698 |
| GATACAGGGCCAGCTAGAGGCCAGAGTATGGAAA | -0.612 | -0.872 | -0.883 | -1.08 | -1.43 | -0.738 | 0.208 | -0.6 | -0.543 | -0.645 |
| TAATATAGGTAAATGCTAGGTGAAAGTCCGATCT | 0.659 | 0.683 | 0.391 | 0.477 | 0.54 | 2.09 | 2.64 | 2.55 | 1.74 | 1.99 |
| ATAAGTAGGTTAGCTGGGGTCATTCAGACTAGGC | 4.71 | 5.52 | 3.28 | 4.94 | 1.18 | 5.41 | 6.1 | 5.42 | 3 | 5.01 |
| AATACAGGGTCATCGTAGGCCAGAATACGCACAG | 7.14 | 6.31 | 2.07 | 4.74 | 1.07 | 5.64 | 6.6 | 5.68 | 2.64 | 4.45 |
| TCAGACAGGTGTAGGTAACTCAGGTACGCAGTCG | 0.401 | 1.02 | 0.205 | 0.34 | -0.0818 | 0.643 | 0.472 | 1.78 | 3.54 | 2.76 |
| ATCGAAAGGTCGACGAGGTGAATATACACCGTTT | 5.37 | 3.82 | 0.162 | 3.31 | 0.511 | 4.54 | 3.21 | 3.62 | 1.4 | 2.47 |
| GCTGCTAGGTCAACTGACGGTCAGCTAAAGCTCG | 4.79 | 3.96 | 1.36 | 2.5 | 0.152 | 3.92 | 2.88 | 3.37 | 0.824 | 2.14 |
| GCTTGTAGATCAAGGCTAAGAAAGACTAAGCTAA | -1.48 | -0.741 | -0.903 | -0.837 | -0.875 | -0.665 | -0.447 | -0.418 | -0.329 | -0.359 |
| ATCTCTAGGTAAAGTTCTGTGAAAGATCGATAGA | 0.326 | 0.57 | 0.294 | 0.0682 | 0.741 | 0.12 | 0.24 | 0.886 | 0.571 | 0.677 |
| ATGGAAAGGTCGACGAGGTGAGTATACACCGTTT | 4.39 | 3.03 | -0.133 | 2.47 | 0.238 | 4.12 | 2.69 | 2.93 | 1.17 | 1.95 |
| CGAACGAGGTCAAGGACAGTGAATCTCCGCACGC | 7.55 | 5.54 | 0.753 | 4.4 | 0.542 | 5.95 | 7.29 | 6.61 | 3.39 | 5.65 |
| CCTTACGGGTCACGAAGTTATAGCACGACGAGCG | 6.04 | 3.71 | -0.266 | 3.39 | -0.139 | 5.75 | 6.25 | 5.64 | 2.5 | 4.43 |
| CAAACTAGGTCACAGAGGTCAAAGTGCGTGCGTA | 7.35 | 6.76 | 7.05 | 6.54 | 2.29 | 6.71 | 10.1 | 8.21 | 6.64 | 8.45 |
| GCGACTGGGTCAAAGCAGGTTACCATAAGGTTGG | 3.12 | 3.67 | -0.265 | 2.21 | -0.807 | 4.27 | 4.75 | 4.75 | 2.08 | 3.49 |
| GGAACGAGGGCATTCGAGTTGTTAGCATGGCGAT | 0.97 | 0.548 | -0.561 | -0.135 | -0.712 | 1.18 | 0.562 | 0.571 | -0.377 | 0.0631 |
| CCTATTGGGCCAAGGTCATTGATCAGTCAAAGCA | 3.16 | 2.92 | 0.821 | 2.85 | -0.34 | 3.83 | 2.79 | 3.83 | 1.37 | 3.21 |
| TTACCAAGGTGAGCTGAGGTCGTTGAGCCAACTC | 1.91 | 1.27 | -0.402 | 0.809 | -1.19 | 1.84 | -0.225 | 0.876 | -0.207 | 0.236 |
| TCTTGTAGATCAAGCAGGTTAAGAATGCCTGAGT | 0.16 | 0.304 | -0.202 | 0.114 | -0.543 | 0.658 | -0.22 | 1.1 | 2.61 | 1.83 |
| TCTAGCAGGCCAGAGTGTCACTCAAGAGGTACGG | -0.276 | -0.311 | -1.03 | -0.712 | -1.41 | 0.336 | 0.89 | 1.81 | 1.93 | 1.97 |
| TCTAGTTGGTCAAAGGTCCCACACTCGAAATGCG | 1.07 | 1.18 | 0.135 | 1.26 | 0.288 | 3.33 | 6.7 | 7.21 | 6.42 | 7.55 |
| GGAACGAGGGCAAGCTGATAGCAGAGTTTGATGG | 0.351 | 0.065 | -0.473 | 0.0396 | -1.04 | 1.37 | 0.979 | 0.733 | -0.285 | 0.3 |

Source: the supplement of paper PMC6555819
